# An excerpt weighted towards active compounds, which were near 2.1% of everything screened.
# ADAM10 inh – ADAM10 inhibition, QFRET primary screen. recombinant ADAM10, EDANS/DABCYL FRET peptide cleavage, 3 h. inhibition, % at 7 µM. 0.62% of 370,000 active. AID 720582;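 active means inhibition above a per-campaign cutoff equal to the mean of compounds falling between control-based bounds plus 3 SD, cut at about 20% in these data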
# Target sequence (O14672 214-748 limits assumed): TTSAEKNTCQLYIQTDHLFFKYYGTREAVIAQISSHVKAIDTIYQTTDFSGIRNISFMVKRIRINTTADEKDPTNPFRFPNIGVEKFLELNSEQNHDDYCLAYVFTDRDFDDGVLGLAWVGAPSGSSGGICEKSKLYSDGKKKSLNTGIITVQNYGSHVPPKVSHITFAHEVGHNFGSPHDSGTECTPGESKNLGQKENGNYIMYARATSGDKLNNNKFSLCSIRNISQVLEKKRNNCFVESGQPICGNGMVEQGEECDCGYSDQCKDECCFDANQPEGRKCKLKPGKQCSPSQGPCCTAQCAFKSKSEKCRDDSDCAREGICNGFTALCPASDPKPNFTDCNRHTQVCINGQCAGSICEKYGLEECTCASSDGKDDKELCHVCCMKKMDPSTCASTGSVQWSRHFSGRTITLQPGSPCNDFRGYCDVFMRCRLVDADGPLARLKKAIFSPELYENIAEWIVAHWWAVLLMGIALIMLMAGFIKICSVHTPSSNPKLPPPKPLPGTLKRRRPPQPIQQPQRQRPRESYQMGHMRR
# Rce1 inhib – inhibitors of yeast Ras-converting enzyme; AID 2563; 0.27% of 290,000 active; calls only; Q03530; yeast membranes, quenched prenylated peptide cleavage fluorescence;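 active means fall in fluorescence gain of 50% or more versus controls, with final raw signal at or below 3038400; inconclusive means same 50% fall but final raw signal above 3038400; inactive means fall in fluorescence gain under 50%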
# ADAM17 inh – ADAM17 inhibition, QFRET primary screen. P78536. recombinant ADAM17, EDANS/DABCYL FRET peptide cleavage. inhibition, % at 6.95 µM. 0.83% of 370,000 active;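 active means inhibition above the mean of compounds lying between control limits plus 3 SD, set per campaign, cut at about 8.5% in these data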
# PLC-beta3 inh – blocks human PLC-beta3 enzyme activity; Q01970; Purified PLC-beta3, fluorogenic substrate, fluorescence; inhibition, % at 12.2 µM; 0.18% of 370,000 active; in the data active means inhibition above about 11%
# PLCg1 inh – inhibitors of human phospholipase C gamma1; purified PLC-gamma1, fluorogenic substrate, fluorescence; inhibition, % at 12.2 µM; 0.84% of 370,000 active; AID 720700; in the data active means inhibition above about 9.5%
# Numbers stand for hits; i = inactive; ? = inconclusive; nt = not tested or not shown; + = active, no number.
SMILES,ADAM10 inh,Rce1 inhib,ADAM17 inh,PLC-beta3 inh,PLCg1 inh
CN1CCN(CCCNC(=O)c2cc3c(-c4ccc(Cl)cc4)nn(C)c3s2)CC1,i,+,i,i,i
O=C(Nc1cccc(Cl)c1)Nc1cc(S(=O)(=O)N2CCCCC2)ccc1Cl,21.6,i,9.9,i,i
O=C(NC(c1ccc(Cl)cc1)c1ccsc1)C1CCN(Cc2ccc(Oc3ccccc3)cc2)CC1 (configuration not stated),i,nt,i,i,i
Cc1cc(C)n(-c2ccc(C(=O)N3CCN(c4ccccn4)CC3)cc2)n1,i,nt,i,i,10
Cc1cc2nn(-c3cccc4ccccc34)nc2cc1NC(=O)c1cccs1,i,+,i,i,i
CC(C)(C)C(=O)OC12CCCN(C1)/C(=C/c1cccc(Cl)c1)C2 (configuration not stated),i,nt,i,i,i
Cc1cccc(OCc2nnc(SCC(=O)N3c4ccccc4CCc4ccccc43)o2)c1,i,i,i,i,i
O=C1OC(Nc2cc(Br)cc3cccnc23)c2ccccc21 (configuration not stated),i,i,i,i,10.8
S=C(NN=C(c1ccccc1)c1ccccn1)N(Cc1ccccn1)Cc1ccccn1,78,nt,72,i,i
COc1ccccc1CNC(=O)CCNS(=O)(=O)/C=C/c1ccc(C)cc1,i,nt,i,i,i
CC(C)c1ccc(NC(=O)CCNS(=O)(=O)c2cccc3nonc23)cc1,i,i,i,i,14
CN(C)CCCn1c(SCC(=O)Nc2nc(-c3cccc(Br)c3)cs2)nc2ccccc2c1=O,i,i,i,i,i
COc1ccc(C(=O)c2[nH]c(N)c(C(=O)c3c[nH]c4ccccc34)c2-c2ccc(OC)cc2)cc1,i,nt,i,i,i
COC(=O)C(Cc1ccccc1)OS(N)(=O)=O (configuration not stated),i,+,i,i,i
CC[N+](C)(C)CC/C=C1/c2ccccc2Sc2ccc(Cl)cc21,i,i,i,i,i
CC(=O)c1c(C)nc(-c2ccccc2)nc1N,i,+,i,i,i
COc1ccc2cc(C(=O)C3CCCN(C(=O)c4cc(=O)n(C)c(=O)n4C)C3)ccc2c1 (configuration not stated),i,+,i,i,i
C=CCOc1ccccc1CN(C(=O)CCl)c1ccc2c(c1)OCO2,i,i,i,i,i
COc1ccc2c(c1)c1ncn(CCN3CCCCC3)c(=O)c1n2C,i,+,i,i,i
CCN1C[C@@H]2[C@@H]3C(=O)N(Cc4ccccc4)C(=O)[C@@H]3[C@](C)(C1=O)N2C(=O)c1ccc(Cl)c(Cl)c1,i,nt,i,i,i
Cn1c(SCC(=O)Nc2nccs2)nnc1-c1ccc(S(=O)(=O)N2CCCC2)cc1,i,i,i,i,i
O=C(O)c1ccc(O)c(O)c1,i,nt,i,i,i
COc1ccc(C(=O)c2c3ccccc3[n+]([O-])n2CCCN)cc1,i,i,i,i,i
NC(=O)[C@H]1CC2(CC(c3cccc(NC(=O)CC(c4ccccc4)c4ccccc4)c3)=NO2)CN1C(=O)C(c1ccccc1)c1ccccc1 (some centres not stated),i,i,13,i,13
COc1ccccc1CNC(=O)CCNC(=O)c1ccco1,i,nt,i,i,i
SMILES,ADAM10 inh,Rce1 inhib,ADAM17 inh,PLC-beta3 inh,PLCg1 inh
CCOC(=O)c1ccc(NS(=O)(=O)c2ccc3[nH]c(=O)[nH]c3c2)cc1,i,i,i,i,10
CC(C)C(=O)Nc1c2c(nc3ccccc13)N(C)CC2,i,+,i,i,i
Nc1ccccc1Oc1ccc2ccccc2c1,i,+,i,i,i
COc1ccc(C2/C=C\CN(C(=O)c3ccc(C)cc3)[C@H](Cc3ccccc3)C(=O)N2Cc2ccc(F)cc2)cc1 (some centres not stated),nt,+,nt,nt,nt
CC1=C(O)C(=O)C(C2=C(O)C(=O)C(C)=C(O)C2=O)=C(O)C1=O,i,nt,i,i,47
COc1cccc(/C=N/NC(=O)c2nnn(-c3nonc3N)c2C(C)C)c1OCc1ccc(F)cc1,nt,+,nt,nt,nt
Cc1cc(C)n2cc(CSC3=NCCS3)nc2n1,i,+,i,i,i
CC(C)NC(=O)c1ccccc1NS(=O)(=O)c1ccc(Br)s1,i,i,i,i,i
CCOC(=O)CSC1=C(C#N)C(=O)NC(c2ccc(OC)cc2)S1 (configuration not stated),i,i,i,17,14
O=c1[nH]c(C2CCN(S(=O)(=O)c3ccc(S(=O)(=O)NC4CC4)cc3)CC2)nc2c1nnn2Cc1ccc(F)cc1,i,i,i,i,i
O=C(O)c1cccc(NC(=O)C23CC4CC(C2)CC(n2cnc(Cl)n2)(C4)C3)c1,i,i,i,i,i
Cc1ccc(N(CC(=O)N2CCCCCC2)S(C)(=O)=O)c(C)c1,i,nt,i,i,i
Nc1nnnn1/N=C/c1ccccc1OCc1ccc(Cl)cc1Cl,i,+,i,i,i
CCN1CCN(CC(=O)Nc2cc(S(=O)(=O)N(CC)c3ccccc3)ccc2Cl)CC1,i,nt,i,i,9.5
Cc1ccc2c(C)c(C(=O)N(Cc3ccc(F)cc3)C3CCS(=O)(=O)C3)oc2c1 (configuration not stated),i,+,i,i,i
CCC(=O)NC(c1cccs1)c1cc([N+](=O)[O-])c2cccnc2c1OC (configuration not stated),i,nt,i,i,18
CCOc1ccc(-n2c(COc3ccc(Cl)cc3)nnc2SCC(=O)Nc2ccc(OCc3ccccc3)cc2)cc1,i,nt,i,i,i
COc1ccc(CNC(=O)CC[C@H]2O[C@@H](n3cnc4c(NC(=O)c5ccccc5)ncnc43)[C@H](O)[C@@H]2O)cc1,i,nt,i,i,i
CN(C)C=Nc1nc2c(Br)ccc(Br)c2cc1C(=O)NCC(C)(C)C,i,nt,i,i,i
COc1ccc(OC)c(/C=N/c2c(-c3ccc(O)c(OC)c3)nc3ccccn23)c1,i,+,i,i,i
CC(C)(C)OC(=O)N1CCC(c2cc(=O)n3[nH]cc(C(=O)Nc4ccc(F)c(Cl)c4)c3n2)CC1,i,+,i,i,i
CCc1nc2c(OCC3CCCCC3)cccn2c1N(C)C(=O)c1ccc(C)cc1,i,nt,i,i,i
OCC(O)/C=N/Nc1nc(N2CCCCC2)nc(N2CCCCC2)n1 (configuration not stated),i,i,i,i,i
O=[N+]([O-])c1ncn(Cc2c(Cl)cccc2Cl)n1,i,i,i,i,i
O=C(O)CNc1ccccc1C(=O)O,i,+,i,i,i
CN(c1ccccc1)c1ccc(/C=C(\CCC(=O)O)c2nc3ccccc3s2)cc1[N+](=O)[O-],i,i,9.8,i,i
CCOC(=O)CC1C(=O)NCCN1C(=O)c1cc2c(=O)n3cccc(C)c3nc2s1 (configuration not stated),i,+,i,i,i
CN1OC[C@@H]2CN3C(=Nc4cc(C(F)(F)F)cc(C(F)(F)F)c4)Sc4ccccc4[C@@H]3C[C@@H]21,i,nt,i,i,i
